Out of some 400,000 compounds screened, about 2,100 (0.53%) were called active. Not shown: some 14% with an inconclusive outcome. How the calls were made is not given here. The sample as a whole holds a higher share of actives than the screen did.
Target: Ataxin-2 (Homo sapiens) (UniProt Q99700)
Assay: qHTS for Inhibitors of ATXN expression.
Type: functional

Sequence of Ataxin-2 (Homo sapiens) (Q99700 whole entry): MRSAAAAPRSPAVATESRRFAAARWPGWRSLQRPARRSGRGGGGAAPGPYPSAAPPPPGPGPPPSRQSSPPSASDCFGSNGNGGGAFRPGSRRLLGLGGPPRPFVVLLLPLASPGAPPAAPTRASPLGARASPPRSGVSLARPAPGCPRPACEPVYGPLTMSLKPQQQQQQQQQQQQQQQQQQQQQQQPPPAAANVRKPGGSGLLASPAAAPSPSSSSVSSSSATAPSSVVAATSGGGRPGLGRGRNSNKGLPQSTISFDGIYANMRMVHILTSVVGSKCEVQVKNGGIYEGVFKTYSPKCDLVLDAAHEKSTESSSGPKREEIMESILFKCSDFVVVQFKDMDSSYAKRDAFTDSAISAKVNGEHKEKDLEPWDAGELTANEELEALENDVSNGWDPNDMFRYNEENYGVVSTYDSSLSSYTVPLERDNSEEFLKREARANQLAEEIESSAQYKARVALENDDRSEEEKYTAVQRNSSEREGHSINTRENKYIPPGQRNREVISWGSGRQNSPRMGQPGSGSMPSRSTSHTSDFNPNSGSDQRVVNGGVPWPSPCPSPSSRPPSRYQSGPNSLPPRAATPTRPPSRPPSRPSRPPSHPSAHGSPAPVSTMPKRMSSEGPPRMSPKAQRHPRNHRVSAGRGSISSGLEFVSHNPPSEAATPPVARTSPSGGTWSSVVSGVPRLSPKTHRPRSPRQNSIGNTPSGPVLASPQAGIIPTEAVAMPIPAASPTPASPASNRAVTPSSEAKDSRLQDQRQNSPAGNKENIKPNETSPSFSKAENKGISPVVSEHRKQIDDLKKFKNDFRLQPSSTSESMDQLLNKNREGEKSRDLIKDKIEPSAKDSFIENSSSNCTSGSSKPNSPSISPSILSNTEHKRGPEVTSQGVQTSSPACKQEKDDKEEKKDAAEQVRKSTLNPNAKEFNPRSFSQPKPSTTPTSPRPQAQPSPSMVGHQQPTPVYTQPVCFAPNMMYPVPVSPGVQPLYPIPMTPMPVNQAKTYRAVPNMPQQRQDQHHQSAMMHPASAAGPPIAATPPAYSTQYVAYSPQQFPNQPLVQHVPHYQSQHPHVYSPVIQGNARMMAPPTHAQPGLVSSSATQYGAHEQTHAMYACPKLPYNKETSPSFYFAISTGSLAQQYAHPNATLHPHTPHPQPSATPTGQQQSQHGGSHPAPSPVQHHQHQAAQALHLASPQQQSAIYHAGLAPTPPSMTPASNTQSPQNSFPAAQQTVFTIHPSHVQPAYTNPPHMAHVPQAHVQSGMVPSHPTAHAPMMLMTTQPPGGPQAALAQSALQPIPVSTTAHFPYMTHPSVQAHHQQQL

SMILES	Potency
CCOC(=O)CCS(=O)(=O)c1nc(-c2ccccc2)cc(C(F)(F)F)n1	31.6 µM (active)
C=CC[C@H](CC(=O)N(CCO)Cc1ccccc1)C(=O)NC[C@@H](OC(=O)[C@@H](CC=C)Cc1ccc(F)cc1)c1ccccc1	28.2 µM (active)
CC1(c2ccccc2)NC(=O)N(CC(=O)NCc2cccc(Cl)c2)C1=O (centres undefined)	inactive
CC(C)c1ccc2[nH]c(O)c(N=NC(=O)c3cccc(S(=O)(=O)Nc4cccc(Cl)c4)c3)c2c1	1.41 µM (active)
O=C(c1ccccc1)c1ccc2cc(O)ccc2c1	inactive
Cc1ccc(C(=O)Nc2ccc(S(=O)(=O)Nc3ncccn3)cc2)cc1[N+](=O)[O-]	inactive
CCN(CC)Cc1c(O)c(Cl)cc2c(C)c(C)c(=O)oc12	inactive
O=C(NCCCN1CCCCC1)c1[nH]c2ccccc2c1Sc1ccc(Cl)cc1	39.8 µM (active)
Cc1ccc(-n2c(=O)c(C#N)cc3c(=O)n4ccccc4nc32)cc1	inactive
COC(=O)c1c(NC(=S)NC(=O)c2ccco2)sc2c1CCCC2	inactive
CC(C)[C@H](NC(=O)OC(C)(C)C)c1nnc(S(=O)(=O)Cc2c(F)cccc2Cl)o1	22.4 µM (active)
CCCCN(CCCC)S(=O)(=O)c1ccc(C(=O)Nc2sc3c(c2C(N)=O)CCN(CC)C3)cc1	inactive
Cc1cccc(NC(=O)c2cc(-c3cc(Cl)ccc3O)[nH]n2)c1	inactive
CC(C)CC(COCc1cccc(C(F)(F)F)c1)N1CCN(C(=O)c2cccc(C(F)(F)F)c2)CCC1=O (centres undefined)	31.6 µM (active)
CCC(C)N(CC(=O)Nc1cccc(C)c1C)C(=O)CCl (centres undefined)	7.52 µM (active)
Fc1cccc(CNCc2ccc3c(c2)OCO3)c1	inactive
Clc1ccc2c(SCC3CO3)c3ccccc3nc2c1 (centres undefined)	23.8 µM (active)
O=C1NCCNC1(c1c[nH]c2ccccc12)C(F)(F)F (centres undefined)	inactive
NC(=O)CC(NC(=O)c1ccc(Br)cc1)c1ccc(N2CCCCCCC2)c([N+](=O)[O-])c1 (centres undefined)	31.6 µM (active)
CCOC(=O)N1CCN(C(=O)c2cn(CC)c3ccc(S(=O)(=O)N4CCCCC4)cc3c2=O)CC1	inactive
CCOc1ccc(Nc2nc3c(S(=O)(=O)c4cccc(Cl)c4)nnn3c3ccsc23)cc1	inactive
C(=N\NC1=NCCN1)/c1ccncc1	inactive
COc1cc(/C=C/c2ccc3cccc(O)c3n2)ccc1O	inactive
CC(O)C(/N=C/C1=C(O)OC(C)(C)OC1=O)C(=O)O (centres undefined)	inactive
COc1ccc(C2C=C(c3ccccc3)Nc3nc(NC(C)=O)nn32)cc1 (centres undefined)	inactive

SMILES	Potency
CCCCOc1ccccc1C1C(C(=O)OC)=CN(CC)C=C1C(=O)OC	inactive
O=C(/C=C/Sc1ccccc1)c1ccccc1	15.8 µM (active)
COc1ccc(CCn2c(=S)[nH]c3cc(C(=O)N4CCOCC4)ccc3c2=O)cc1OC	inactive
Cc1cc(C)c2oc(C(=O)N3CCN(C)CC3)cc(=O)c2c1	inactive
CCC(C)n1c(=N)c(C(=O)NC2CCCC2)cc2c(=O)n3ccccc3nc21 (centres undefined)	inactive
O=S(=O)(NC1CCSc2ccccc21)c1ccc(Cl)nc1 (centres undefined)	inactive
COc1ccc(CC(=O)Nc2cc(C)ccn2)cc1OC	inactive
COc1ccc(N2C(c3ccsc3)=Cc3cc4c(cc3C2c2c[nH]c3ccccc23)OCO4)cc1 (centres undefined)	28.2 µM (active)
C=CCn1c2ccccc2c2nnc(SCCCn3c(=O)[nH]c4ccccc43)nc21	39.8 µM (active)
CCC(CC)COC(=O)C1=C(C)NC(=O)NC1c1ccc([N+](=O)[O-])cc1 (centres undefined)	inactive
CC#CCN(Cc1ccco1)C(=O)C1CCC(=O)N(CCc2cccc(F)c2)C1 (centres undefined)	inactive
Cc1cccc(OCCn2cc(/C=N/NC(=O)c3ccncc3)c3ccccc32)c1	inactive
Nc1ccc(-c2cc3ccccc3oc2=O)cc1	inactive
COc1ccc(OC)c(NC(=O)c2nc3ccccc3s2)c1	inactive
O=C1NC[C@H](CCCCN2C[C@H](Cc3ccccc3)N(CCc3ccccc3)C(=O)C2=O)N(CCC2CCCCC2)C1=O	20 µM (active)
Cc1cccc2c1-c1sc(C(=O)Nc3nccs3)cc1CO2	inactive
COc1ccc2cc(-c3cc(C(=O)OCC(=O)NC4CCS(=O)(=O)C4)c4ccccc4n3)ccc2c1 (centres undefined)	inactive
COc1ccc(Cn2c(C)nc3ccc([N+](=O)[O-])cc3c2=O)cc1	inactive
Cc1cc2[nH]c3c(c[n+](C)c4ccccc34)c2cc1C	31.6 µM (active)
COC(=O)CCC(=O)N1CCCC(N2CCN(c3cccc(C(F)(F)F)c3)CC2)C1 (centres undefined)	inactive
COc1ccc(CNC(=O)C[S+]([O-])Cc2nc(-c3ccc(C)cc3)oc2C)cc1 (centres undefined)	inactive
COc1ccc2nc3ccccc3[n+]([O-])c2c1	inactive
Cc1c(C)c2cc3c(c(C)c2oc1=O)OCN(CCc1ccc(F)cc1)C3	inactive
CC(N=C(S)N1CCOCC1)c1ccccc1 (centres undefined)	inactive
